These results are taken from PubChem BioAssay (NCI).

Compounds without any hit were thinned out: in the full panel of roughly 79,000, 15% have a hit. The source made the active and inactive calls. Rule as the data show it: active = growth inhibition above about 70%; inactive = the rest.

The first test in a line: NCI Yeast Anticancer Drug Screen. Data for the bub3 strain (AID 167). Conditions: S. cerevisiae bub3 mutant strain, at 50.0 µM, hits give high values. Summed up: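 Inhibition values come from growth of compound-treated mutant yeast normalised to vehicle-treated controls.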
`CN(C)c1ccc(C=O)cc1[N+](=O)[O-]`: the growth inhibition was -6.9% (inactive).

For `Nc1nc2c(c(-c3cccc(Cl)c3)n1)COC/C2=C\c1cccc(Cl)c1`, the growth inhibition is 25.4% (inactive).

In the case of `Cc1cccc(CSc2nc(N)nc3ncn(C4CC(O)C(CO)O4)c23)n1` (stereo not given), the growth inhibition was 2.05% (inactive).

In the case of `O=C(O)COc1ccccc1-c1ccccc1`, the growth inhibition is 1.55% (inactive).

For the molecule `Cc1nc(N)nc(-c2ccccc2)c1N=Nc1ccccc1Br`, the growth inhibition is -0.85% (inactive).

As to `CC(C)(C)C1CCC2c3c([nH]c4ccccc34)C3C(=O)N(c4ccc(C#N)cc4)C(=O)C3C2C1` (stereo not given), the growth inhibition was 38.6% (inactive).

Consider `ClCC#CCCl`, for which the growth inhibition was -7.4% (inactive).

Consider `O=C(N/N=C/c1ccc(Cl)cc1Cl)C(O)(c1ccccc1)c1ccccc1`, for which the growth inhibition is 10.7% (inactive).

For the molecule `CCCCNCC(=O)O[C@]1(CC)C(=O)OCc2c1cc1n(c2=O)Cc2cc3ccccc3nc2-1`, the growth inhibition was 40.2% (inactive).

As for `O=C(CN1C(=O)c2ccccc2C1=O)NCC(=O)N(C(=O)NC1CCCCC1)C1CCCCC1`, the growth inhibition was -3.35% (inactive).

Consider `O=C(O)c1ccc(F)c([N+](=O)[O-])c1`, for which the growth inhibition was -11.6% (inactive).

In the case of `O=C(NC1CCCCC1C1CCCCC1)c1ccc(Cl)cc1` (stereo not given), the growth inhibition was 7.15% (inactive).

For `COc1ccc(C(=O)/C=C/c2cc(C(C)(C)C)c(O)c(C(C)(C)C)c2)cc1`, the growth inhibition is 7.8% (inactive).

In the case of `CC1(C)CCC2(C(=O)OC3OC(CO)C(O)C(O)C3O)CCC3(CO)C(=CCC4C5(C)CC(O)C(O)C(C)(C(=O)OC6OC(CO)C(O)C(O)C6O)C5CCC43C)C2C1` (stereo not given), the growth inhibition is 19.3% (inactive).

Consider `CCCCCCCCCCCC(=O)OC(COC(N)=O)COc1ccc(Cl)cc1` (stereo not given), for which the growth inhibition is -10.2% (inactive).

Take `CC[P+](C)(Cc1ccccc1)c1ccccc1` (stereo not given): the growth inhibition is 9.45% (inactive).

Turning to `O=[N+]([O-])c1cccnc1Sc1nc2ccccc2[nH]1`, the growth inhibition is 21.8% (inactive).

As for `Clc1ccc(/C=C2/c3ccccc3-c3nc4ccccc4cc32)cc1`, the growth inhibition was -9.4% (inactive).

For the molecule `O=C(Cl)c1cc(I)c(I)c(I)c1`, the growth inhibition was 53.2% (inactive).

In the case of `COc1ccc2c(C(=O)O)cc3c4ccccc4ncc3c2c1`, the growth inhibition is -17.9% (inactive).

On to `CC(=O)CC(=O)Nc1ccc(Cl)cc1`, for which the growth inhibition is -5.55% (inactive).

Consider `NC(CSC(=O)c1ccccc1)C(=O)O` (stereo not given), for which the growth inhibition is -30.2% (inactive).

For the molecule `CCN(CC)C(=O)Cc1c(C(=O)N(CC)CC)c(=O)nc2sccn12`, the growth inhibition was -25% (inactive).

For the molecule `CC(=O)Nc1c([N+](=O)[O-])cc(C2CCCCC2)cc1[N+](=O)[O-]`, the growth inhibition is 23.2% (inactive).

Take `CCN(CC)CCn1cnc(C#N)c1N`: the growth inhibition is 1.65% (inactive).

Turning to `Nn1c(-c2ccccc2)n[nH]c1=O`, the growth inhibition was 3.25% (inactive).

`CCc1ccc(NC(=S)NC(=O)C(C)Oc2ccccc2)cc1` (stereo not given): the growth inhibition is 78.8% (active).

Take `Cc1ccc(Cc2cc(=O)[nH]c(=O)[nH]2)cc1`: the growth inhibition was 2.7% (inactive).

Regarding `N#Cc1cc2c(n(C3OC(CO)C(O)C(O)C3O)c1=S)CCCCCC2` (stereo not given), the growth inhibition was -3.55% (inactive).

As for `O=c1c(-c2c(-c3ccccc3)oc3ccc(Cl)cc3c2=O)c(-c2ccccc2)oc2ccc(Cl)cc12`, the growth inhibition is 17.3% (inactive).

With `N#CC(c1ccccc1)N(CCc1ccccc1)C(=O)c1ccccc1` (stereo not given), the growth inhibition is -27.8% (inactive).

Turning to `Nc1[nH]c(=O)ncc1[N+](=O)[O-]`, the growth inhibition was -16.2% (inactive).

Turning to `Cc1nc2c(N3CCCCC3)ncnc2o1`, the growth inhibition is -13.8% (inactive).

Regarding `CCC1CN2CCc3cc(OC)c(OC)cc3C2CC1CCCl` (stereo not given), the growth inhibition is -29.9% (inactive).

Turning to `COC(=O)C1(C)CCCC2(C)C1CCC1(O)C2CC2OC2(C(C)C)C1O` (stereo not given), the growth inhibition was -13.2% (inactive).

Take `N#C/C(=C\c1ccccc1)c1ccc(F)cc1F`: the growth inhibition was 6.55% (inactive).

In the case of `Cc1cc(=O)[nH]c(NN2C(Cl)C(=O)C2c2c(O)ccc3ccccc23)n1` (stereo not given), the growth inhibition is 0.7% (inactive).

Consider `CC1=NN(c2cc(S(=O)(=O)O)ccc2Cl)C(=O)C1N=Nc1ccccc1` (stereo not given), for which the growth inhibition was -20.6% (inactive).

Turning to `CC(C(=O)O)C(C)C(=O)O` (stereo not given), the growth inhibition was 5.1% (inactive).

On to `CCN(CC)C(=O)c1ccncc1C(=O)c1ccncc1`, for which the growth inhibition is -1.95% (inactive).

Another test can be described thus: NCI Yeast Anticancer Drug Screen. Data for the mlh1 rad18 strain (AID 175). To be noted: S. cerevisiae mlh1 rad18 strain growth inhibition; at 50.0 µM; hits give high values. Summed up: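 Inhibition values reflect reduced growth of mutant yeast versus vehicle-treated controls following compound exposure; the mutations affect DNA damage repair.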
Consider `CN(C)c1ccc(C=O)cc1[N+](=O)[O-]`, for which the growth inhibition was -5.9% (inactive).

Regarding `Nc1nc2c(c(-c3cccc(Cl)c3)n1)COC/C2=C\c1cccc(Cl)c1`, the growth inhibition is 24% (inactive).

In the case of `Cc1cccc(CSc2nc(N)nc3ncn(C4CC(O)C(CO)O4)c23)n1` (stereo not given), the growth inhibition was -19.6% (inactive).

For `O=C(O)COc1ccccc1-c1ccccc1`, the growth inhibition is -8.6% (inactive).

`Cc1nc(N)nc(-c2ccccc2)c1N=Nc1ccccc1Br`: the growth inhibition is 11.8% (inactive).

For the molecule `CC(C)(C)C1CCC2c3c([nH]c4ccccc34)C3C(=O)N(c4ccc(C#N)cc4)C(=O)C3C2C1` (stereo not given), the growth inhibition was 38.8% (inactive).

Regarding `ClCC#CCCl`, the growth inhibition is 5.1% (inactive).

As for `O=C(N/N=C/c1ccc(Cl)cc1Cl)C(O)(c1ccccc1)c1ccccc1`, the growth inhibition is 19.3% (inactive).

Take `CCCCNCC(=O)O[C@]1(CC)C(=O)OCc2c1cc1n(c2=O)Cc2cc3ccccc3nc2-1`: the growth inhibition is 62.2% (inactive).

Regarding `O=C(CN1C(=O)c2ccccc2C1=O)NCC(=O)N(C(=O)NC1CCCCC1)C1CCCCC1`, the growth inhibition is 5% (inactive).

Take `O=C(O)c1ccc(F)c([N+](=O)[O-])c1`: the growth inhibition was 12.4% (inactive).

Take `O=C(NC1CCCCC1C1CCCCC1)c1ccc(Cl)cc1` (stereo not given): the growth inhibition is 6.45% (inactive).

Regarding `COc1ccc(C(=O)/C=C/c2cc(C(C)(C)C)c(O)c(C(C)(C)C)c2)cc1`, the growth inhibition was 18.2% (inactive).

On to `CC1(C)CCC2(C(=O)OC3OC(CO)C(O)C(O)C3O)CCC3(CO)C(=CCC4C5(C)CC(O)C(O)C(C)(C(=O)OC6OC(CO)C(O)C(O)C6O)C5CCC43C)C2C1` (stereo not given), for which the growth inhibition is -92.2% (inactive).

On to `CCCCCCCCCCCC(=O)OC(COC(N)=O)COc1ccc(Cl)cc1` (stereo not given), for which the growth inhibition was -46.4% (inactive).

On to `CC[P+](C)(Cc1ccccc1)c1ccccc1` (stereo not given), for which the growth inhibition is 21.3% (inactive).

Take `O=[N+]([O-])c1cccnc1Sc1nc2ccccc2[nH]1`: the growth inhibition was 6.2% (inactive).

In the case of `Clc1ccc(/C=C2/c3ccccc3-c3nc4ccccc4cc32)cc1`, the growth inhibition was 6.85% (inactive).

In the case of `O=C(Cl)c1cc(I)c(I)c(I)c1`, the growth inhibition was 40% (inactive).

`COc1ccc2c(C(=O)O)cc3c4ccccc4ncc3c2c1`: the growth inhibition is -13.2% (inactive).

For the molecule `CC(=O)CC(=O)Nc1ccc(Cl)cc1`, the growth inhibition was 8.45% (inactive).

`NC(CSC(=O)c1ccccc1)C(=O)O` (stereo not given): the growth inhibition is -19.9% (inactive).

`CCN(CC)C(=O)Cc1c(C(=O)N(CC)CC)c(=O)nc2sccn12`: the growth inhibition is -43.6% (inactive).

As to `CC(=O)Nc1c([N+](=O)[O-])cc(C2CCCCC2)cc1[N+](=O)[O-]`, the growth inhibition is -9.85% (inactive).

As to `CCN(CC)CCn1cnc(C#N)c1N`, the growth inhibition was -0.2% (inactive).

In the case of `Nn1c(-c2ccccc2)n[nH]c1=O`, the growth inhibition was 9.45% (inactive).

Take `CCc1ccc(NC(=S)NC(=O)C(C)Oc2ccccc2)cc1` (stereo not given): the growth inhibition was 8.9% (inactive).

In the case of `Cc1ccc(Cc2cc(=O)[nH]c(=O)[nH]2)cc1`, the growth inhibition is 5.4% (inactive).

Regarding `N#Cc1cc2c(n(C3OC(CO)C(O)C(O)C3O)c1=S)CCCCCC2` (stereo not given), the growth inhibition was 37.1% (inactive).

`O=c1c(-c2c(-c3ccccc3)oc3ccc(Cl)cc3c2=O)c(-c2ccccc2)oc2ccc(Cl)cc12`: the growth inhibition is 3.75% (inactive).

As to `N#CC(c1ccccc1)N(CCc1ccccc1)C(=O)c1ccccc1` (stereo not given), the growth inhibition was -48.2% (inactive).

For `Nc1[nH]c(=O)ncc1[N+](=O)[O-]`, the growth inhibition is -0.65% (inactive).

Consider `Cc1nc2c(N3CCCCC3)ncnc2o1`, for which the growth inhibition was 4.05% (inactive).

`CCC1CN2CCc3cc(OC)c(OC)cc3C2CC1CCCl` (stereo not given): the growth inhibition is -24.7% (inactive).

With `COC(=O)C1(C)CCCC2(C)C1CCC1(O)C2CC2OC2(C(C)C)C1O` (stereo not given), the growth inhibition was 3.45% (inactive).

Consider `N#C/C(=C\c1ccccc1)c1ccc(F)cc1F`, for which the growth inhibition was 9.7% (inactive).

As for `Cc1cc(=O)[nH]c(NN2C(Cl)C(=O)C2c2c(O)ccc3ccccc23)n1` (stereo not given), the growth inhibition was -32.8% (inactive).

On to `CC1=NN(c2cc(S(=O)(=O)O)ccc2Cl)C(=O)C1N=Nc1ccccc1` (stereo not given), for which the growth inhibition is -24.8% (inactive).

For the molecule `CC(C(=O)O)C(C)C(=O)O` (stereo not given), the growth inhibition was 14.2% (inactive).

With `CCN(CC)C(=O)c1ccncc1C(=O)c1ccncc1`, the growth inhibition is -10.1% (inactive).
